Six1-Eya2 blk: blocks human Six1 binding to Eya2; Q15475+O00167; AlphaScreen GST-Six1/His-Eya2 binding, biochemical; hits give low values; activity change, % (test concentration not listed); 0.56% of 360,000 active; AID 651725; in the data active = activity change below about -65%; inconclusive = mostly about -30% to -63%
Target sequence (O00167 whole entry, looked up): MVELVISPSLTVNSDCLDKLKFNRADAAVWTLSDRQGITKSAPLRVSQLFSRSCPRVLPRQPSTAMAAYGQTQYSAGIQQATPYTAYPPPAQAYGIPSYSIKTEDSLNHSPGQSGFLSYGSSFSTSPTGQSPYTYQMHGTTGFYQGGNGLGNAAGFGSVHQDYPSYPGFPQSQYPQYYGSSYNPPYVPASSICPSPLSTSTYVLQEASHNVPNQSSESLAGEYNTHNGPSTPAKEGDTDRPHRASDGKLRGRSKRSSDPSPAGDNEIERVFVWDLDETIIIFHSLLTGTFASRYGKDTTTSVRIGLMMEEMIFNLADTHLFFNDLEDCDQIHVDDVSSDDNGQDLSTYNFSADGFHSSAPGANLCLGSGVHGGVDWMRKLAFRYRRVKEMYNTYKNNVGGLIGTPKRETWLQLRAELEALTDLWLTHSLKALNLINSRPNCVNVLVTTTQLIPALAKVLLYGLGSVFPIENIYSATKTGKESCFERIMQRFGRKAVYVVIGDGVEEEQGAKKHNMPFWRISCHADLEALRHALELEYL
Target sequence (Q15475 whole entry, looked up): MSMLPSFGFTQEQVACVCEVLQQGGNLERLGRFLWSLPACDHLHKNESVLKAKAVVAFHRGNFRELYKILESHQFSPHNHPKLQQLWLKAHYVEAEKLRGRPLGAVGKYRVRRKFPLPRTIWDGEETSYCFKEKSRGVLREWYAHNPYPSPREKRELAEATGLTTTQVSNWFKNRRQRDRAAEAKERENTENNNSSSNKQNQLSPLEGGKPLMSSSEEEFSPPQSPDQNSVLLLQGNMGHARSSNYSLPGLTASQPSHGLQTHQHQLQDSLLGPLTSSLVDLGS
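GST-Six1 + His-Eya2 (5X stock: 250/500 nM); Tris pH 8.0, 300 mM NaCl, 0.05% BSA, 0.02% Tween 20; GSH donor/Ni acceptor beads; 1 h 37 °C dark; AlphaScreen readout.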
IL1B secr inh: inflammasome signaling inhibition, IL-1 beta readout; THP-1 LPS/ATP IL-1B secretion, AlphaLISA, 16 h; hits give low values; activity change, % at 57.5 µM; 4.7% of 360,000 active; AID 743279; in the data active = activity change below about -50%; inconclusive = mostly about -30% to -49%
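Secreted IL-1B measured by AlphaLISA bead assay after 16 h compound exposure of THP-1 cells; compounds (final up to 57.5 uM) added 1 h before LPS (250 ng/mL) and ATP (1.25 mM) stimulation; lower signal means less secretion.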
TDP1 cell CPT: growth inhibition of DT40 Tdp1-/-;hTDP1 cells with camptothecin (screen for TDP1 inhibitors); chicken DT40 Tdp1-/-;hTDP1 cells + 20 nM CPT, ATP luminescence, 48 h; Potency, µM (top dose mostly 46.2 µM), hits mostly inhibitors; 12% of 420,000 active; AID 686979; note: nearly all actives have a fitted effect of over 55% in size
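Cell growth measured by CellTiter-Glo luminescence after a minimum 48 h, 37 C compound exposure with 20 nM CPT in Tdp1-knockout DT40 cells stably expressing hTDP1, seeded 400/well; qHTS titration format.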
CtBP-E1A blk: CtBP/E1A binding inhibition | 0.49% of 340,000 active | AlphaScreen GST-E1A/His-CtBP binding, 1536-well; hits give low values | AID 651724 | activity change, % (no concentration beside the values); in the data active = activity change below about -65%; inconclusive = mostly about -30% to -63%
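GST-E1A and His-tagged CtBP (125 nM each as 5X stock) were preincubated with pin-transferred compound for 2 h at 37 °C in the dark, then glutathione donor and nickel acceptor beads were added for 1 h before AlphaScreen reading.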
TDP1 block: TDP1 (human) enzyme inhibition; Q9NUW8; recombinant TDP1, AlphaScreen DNA substrate cleavage; Potency, µM (top dose mostly 130 µM), usual class: inhibitors; 0.28% of 350,000 active; AID 485290; note: nearly all actives have a fitted effect of over 40% in size
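Steps: enzyme plus compound, 15 min RT; add biotin/phosphotyrosine-FITC oligonucleotide (15 nM final), react 5 min; add donor/acceptor beads (10 ug/ml final), 10 min; read AlphaScreen. Tdp1 at 1 nM final.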
DT40 TDP1 no CPT: qHTS for Inhibitors of human tyrosyl-DNA phosphodiesterase 1 (TDP1): qHTS in cells in absence of CPT; DT40 Tdp1-/- hTDP1 cells, no CPT, ATP luminescence, 48 h; Potency, µM (doses to about 46.2 µM), most hits filed as inhibitors; 15% of 420,000 active; AID 686978, 2013; note: nearly all actives have a fitted effect of over 55% in size
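Growth of hTDP1-complemented DT40 Tdp1-knockout cells is measured by ATP luminescence after at least 48 hr compound exposure at 37 °C, with DMSO substituting for the 20 nM CPT used in the parallel screen.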
Large screens that a line does not name were inactive. This is a sample that favours compounds with a hit; in the whole collection about 18% have one here. Unless noted, calls come from the whole dose curve; as a rule, active = well fitted curve in the direction sought with a large enough effect; inconclusive = small, poorly fitted or top-dose-only effect, or another doubt; inactive = no such curve, though single readings can be large; an effect the other way counts as inactive or inconclusive.

Cc1ccc(Cl)cc1NC(=O)CN1C(=O)c2cccc3cccc1c23	none (no result: Six1-Eya2 blk, IL1B secr inh, CtBP-E1A blk)
Cc1ccc(C(=O)NCC(c2cccnc2)N2CCc3ccccc32)cc1C (stereo not given)	TDP1 cell CPT 7.3µM, DT40 TDP1 no CPT 15µM (no result: Six1-Eya2 blk, IL1B secr inh, CtBP-E1A blk)
OC(c1ccccc1)c1nc(-c2cc3ccccc3o2)cs1 (stereo not given)	none (no result: TDP1 block)
Cc1ccc(C(=O)c2cc([N+](=O)[O-])ccc2N2CCOCC2)c(C)c1	TDP1 cell CPT 0.82µM, DT40 TDP1 no CPT 0.92µM
Cc1cc(NC(=O)CSc2nc(=O)n3cc(Cl)ccc3n2)no1	none
Cc1ccc(-c2ccc3c(c2)O[C@H](CN(C)Cc2cncnc2)[C@@H](C)CN([C@H](C)CO)S3(=O)=O)cc1	TDP1 cell CPT inconclusive, DT40 TDP1 no CPT 23.1µM (no result: TDP1 block)
CCC(Sc1nc(C)cc(=O)[nH]1)C(=O)Nc1sc2c(c1C#N)CCCC2 (stereo not given)	TDP1 cell CPT 16µM, DT40 TDP1 no CPT 16µM
CCCn1nnnc1NCc1cc(Br)ccc1OC	none
CCOc1ccc(-c2cc(C(=O)NCc3ccccc3)c3c(-c4ccc(CC)cc4)[nH]nc3n2)cc1	TDP1 cell CPT 21µM, DT40 TDP1 no CPT inconclusive (no result: Six1-Eya2 blk, IL1B secr inh, CtBP-E1A blk)
CC1=C(C(=O)N2CCOCC2)CC(CC(=O)NC(c2ccccc2)c2ccccc2)C(=O)N1CCC1=CCCCC1 (stereo not given)	TDP1 cell CPT inconclusive, DT40 TDP1 no CPT inconclusive (no result: TDP1 block)
Cn1cccc1C(=O)N1CCC[C@@]2(CCN(Cc3ccc(C#N)cc3)C2)C1	none (no result: Six1-Eya2 blk, IL1B secr inh, CtBP-E1A blk, TDP1 block)
O=C(NCCOc1ccccc1)c1cc([N+](=O)[O-])ccc1N1CCOCC1	TDP1 cell CPT 1.84µM, DT40 TDP1 no CPT 1.64µM
CCN(CCn1cccn1)C(=O)CCc1nnc(C2CCCCC2)o1	none
COc1ccc(NC(=O)COc2ccc(-c3nn(C)c(=O)c4ccccc34)cc2)cc1	TDP1 cell CPT inconclusive, DT40 TDP1 no CPT inconclusive
O=C(O)CCCCCN1C(=O)C(O)=C(C(=O)/C=C/c2ccccc2)C1c1cccc([N+](=O)[O-])c1 (stereo not given)	none
COCCCn1nnnc1SCC(=O)N1CCN(C(=O)c2ccco2)CC1	none
Nc1nc2c3ccccc3nc(Cc3ccccc3)n2n1	TDP1 cell CPT inconclusive
Cc1cc(NC(=O)C2CCCCC2C(=O)O)no1 (stereo not given)	none
N#Cc1ccc(OCC(=O)N2CCN(S(=O)(=O)c3cccc(Cl)c3)CC2)cc1	none
CC(=O)Nc1cc2c(cc1[N+](=O)[O-])-c1ccccc1C2O (stereo not given)	IL1B secr inh inconclusive, TDP1 cell CPT inconclusive, DT40 TDP1 no CPT 11.6µM (no result: TDP1 block)
C[C@@H]1CN([C@H](C)CO)C(=O)CCCn2nncc2CO[C@H]1CN(C)Cc1cccc(C(F)(F)F)c1	TDP1 cell CPT 21µM (no result: TDP1 block)
N/C(=N\c1nc2ccccc2o1)NC(=O)c1ccccc1NC(=O)c1ccccc1	TDP1 cell CPT 5.17µM, DT40 TDP1 no CPT 3.66µM
COc1ccc(Nc2nn3c(=O)c4cc5c(cc4nc3s2)OCO5)c(OC)c1	TDP1 cell CPT inconclusive, DT40 TDP1 no CPT inconclusive (no result: Six1-Eya2 blk, IL1B secr inh, CtBP-E1A blk)
O=C(c1cnn(Cc2ccccc2)c1)N1CCN(S(=O)(=O)/C=C/c2ccccc2)CC1	IL1B secr inh inconclusive, TDP1 cell CPT inconclusive, DT40 TDP1 no CPT inconclusive
O=C(c1ccco1)N1CCN(Cc2cn[nH]c2-c2cccc3ccccc23)CC1	TDP1 cell CPT inconclusive, DT40 TDP1 no CPT 23.1µM (no result: CtBP-E1A blk, TDP1 block)
CC(=N)c1c(O)cc(C)oc1=O	none (no result: TDP1 block)
COc1ccc(N/C(N)=N/c2nc(C)cc(C)n2)c(OC)c1	IL1B secr inh -76, TDP1 cell CPT 26µM, DT40 TDP1 no CPT 12µM
O=S(c1ccccc1O)S(=O)c1ccccc1O (stereo not given)	IL1B secr inh inconclusive, TDP1 cell CPT 5.8µM, DT40 TDP1 no CPT 5.17µM (no result: TDP1 block)
CC(Oc1ccc(Cl)cc1Cl)c1ccnc2nc(N3CCOCC3)nn12 (stereo not given)	IL1B secr inh -51.6, TDP1 cell CPT inconclusive, DT40 TDP1 no CPT 18.4µM

Assay outcomes: PubChem, National Center for Advancing Translational Sciences (NCATS)
